Screening results as filed in PubChem BioAssay.
This is a sample that favours compounds with a hit; in the whole collection about 15% have one here.
Pf growth 48h = inhibits P. falciparum growth in the first generation, 48 h | AID 504832 | hit rate 5.9% among 310,000 | Potency, µM (top dose mostly 28.7 µM), without a hit: top-dose activity change, negative = inhibition, usual class: inhibitors | P. falciparum luciferase growth in erythrocytes, 48 h; note: potency is the fitted concentration of half-maximal effect; % is set by controls: 0 for no effect and ±100 for the full control effect
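First compound was added to culture medium, then infected red cells at 0.1% parasitemia and 2% hematocrit (final). After incubation at 37 C under 5% CO2, luciferase detection reagent was dispensed and light output recorded.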
HCV inhibitor = blocks hepatitis C virus; Huh7.5.1 HCVcc-Cre infection, luciferase reporter, 44 h; Potency, µM (titrated, usually from 41.8 µM), without a hit: top-dose activity change, negative = inhibition, most hits filed as inhibitors; hit rate 3.4% among 340,000; AID 651820; note: potency is the fitted concentration of half-maximal effect; % is set by controls: 0 for no effect and ±100 for the full control effect
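Compounds are dispensed onto cells plated 4 h earlier at 1,000 per well, with HCVcc-Cre virus (about 0.5 moi) added next. Following 44 h of culture, luminescent signal is measured for 15 sec after 15 min with substrate at room temperature.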
Sm TGR inh = inhibitors of Schistosoma mansoni thioredoxin glutathione reductase | Q962Y6 | purified TGR, DTNB reduction, TNB absorbance 405 nm | Potency, µM (doses to about 114 µM), without a hit: at the highest dose activity change, negative = inhibition, usual class: inhibitors | hit rate 3% among 360,000 | AID 485364; note: potency is the fitted concentration of half-maximal effect; % is set by controls: 0 for no effect and ±100 for the full control effect; nearly all actives have a fitted effect of over 60% in size
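Kinetic colorimetric format: TGR-catalysed, NADPH-driven DTNB reduction monitored via TNB absorbance. Enzyme dispensed at 20 nM; compound exposure 15 min at room temperature before reaction start.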
HCMV antiviral = human cytomegalovirus inhibition. HFF cells, HCMV-luciferase reporter, 72 h; active compounds read low. activity change, negative = inhibition, % at 57.5 µM. hit rate 4.5% among 410,000; in the data active = activity change below about -60%; inconclusive = no clear call, values can overlap the other calls; inactive = above about -39%; note: % is set by controls: 0 for no effect and ±100 for the full control effect
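Screen run at 2 compound doses on HFFs infected with reporter HCMV, MOI 1 PFU/cell. Luciferase activity from cell lysates at 72 h post infection gave inhibition relative to buffer-only and Salinomycin wells.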
SARS PLpro yeast = SARS-CoV PLP inhibition in yeast | Potency, µM (titrated, usually from 32.9 µM), for the others: at the top dose activity, positive = growth rescue, actives largely listed as activators | S. cerevisiae expressing SARS-CoV PLpro, growth rescue | hit rate 0.19% among 330,000 | AID 485353; calls by dose curve; note: potency is the fitted concentration of half-maximal effect; 0% is about no effect; nearly all actives have a fitted effect of over 55% in size
Pf growth 96h = inhibits malaria parasite growth, 96 h; P. falciparum luciferase reporter growth, 96 h; Potency, µM (titrated, usually from 28.7 µM), for inactives: at the top dose activity change, negative = inhibition, hits mostly inhibitors; hit rate 6.9% among 320,000; note: potency is the fitted concentration of half-maximal effect; % is set by controls: 0 for no effect and ±100 for the full control effect
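Infected RBCs, 2% Hct / 0.05% parasitemia final; luciferase-reporter P. falciparum; cpd 96 h, 37 C, 5% CO2; luciferase detection reagent; luminescence.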
Active calls of the source: *; ? = inconclusive; / = no result shown; [ ] = remark or other dose. Unless noted, calls come from the whole dose curve; as a rule, active = well fitted curve in the direction sought with a large enough effect; inconclusive = small, poorly fitted or top-dose-only effect, or another doubt; inactive = no such curve, though single readings can be large; an effect the other way counts as inactive or inconclusive.

SMILES	Pf growth 48h	HCV inhibitor	Sm TGR inh	HCMV antiviral	SARS PLpro yeast	Pf growth 96h
CCOc1ccc(C(C(=O)NCC2CCCO2)N(Cc2cccs2)C(=O)c2snc(C(N)=O)c2N)cc1 (centres undefined)	13µM*	?	4%	-68*	8%	?
O=C(CN1C(=O)CCS(=O)(=O)c2ccccc21)Nc1ccc(Cl)cc1	16%	0%	50µM*	-16	-4%	?
Clc1ccc(C2Nc3cccc4cccc(c34)N2)c(Cl)c1	/	-4%	/	-18	/	/
CC(=O)Nc1ccc(-c2ccnc3c2CC(C(=O)NCCC(F)(F)F)O3)cc1 (centres undefined)	/	/	/	13	/	/
Cc1ccc(-n2c(=O)c3c(cnn3C)n(CC(=O)Nc3c(C)cccc3C)c2=O)cc1	/	/	-12%	4	/	/
CCOC(=O)N1CCN(C(=O)c2cc3cc(OC)c(OC)cc3[nH]2)CC1	7%	9%	11%	-15	-1%	7%
COc1cc2c(ccc3c4cc(OC)c(OC)cc4c[n+](C)c23)cc1O	/	?	/	-100*	/	/
Cc1ccc(SCC(=O)NCC2CCCO2)cc1 (centres undefined)	47%	17%	1%	-93*	0%	-36%
Cc1ccc(-n2cc(CN3CCNC(=O)CC3)c(-c3ccc(F)cc3)n2)cc1	?	-3%	0%	?	1%	?
O=C(CS(=O)(=O)c1cccc2nsnc12)Nc1ccccc1Cl	/	/	-2%	4	/	/
COc1cc(C(=O)Oc2cc(N)n(S(=O)(=O)c3ccc(F)cc3)n2)cc(OC)c1OC	2%	20%	-32%	28	0%	4.7µM*
CC(C)NC(=S)NC(=O)/C=C/c1ccc(F)cc1	-12%	12%	-19%	-76*	?	-19%
OC(COc1ccc(Cl)cc1)CN1CCC(Cc2ccccc2)CC1 (centres undefined)	-14%	?	4%	1	0%	?
CCC(C)NC(=O)C1CCCN(S(=O)(=O)c2ccc3c(c2)CC(C)N3C(=O)C2CC2)C1 (centres undefined)	?	-4%	-1%	6	2%	?
CSc1sc(C)cc1C1C(C#N)=C(N)N(c2cccnc2)C2=C1C(=O)CC(C)(C)C2 (centres undefined)	?	11%	-17%	-5	8%	18%
COc1ccc(OC2C(=O)N(c3ccc(F)cc3)C2c2ccc(OC)c(OC)c2)cc1 (centres undefined)	0%	-11%	12%	-31	0%	1%
Cc1cc(C)cc(OCC(=O)NCC2(N(C)C)CCCCC2)c1	/	/	2%	0	/	/
c1ccc2c(c1)Nc1cc3ccccc3cc1O2	/	19%	/	-30	/	/
COc1ccc(S(=O)(=O)Cc2ccc(C(=O)N3CCC(C(N)=O)CC3)o2)cc1	/	14%	-19%	-7	-2%	-18%
O=C(CSc1nc2ccccc2s1)Nc1cc(S(=O)(=O)N2CCOCC2)ccc1O	16%	5%	-4%	64	13µM*	?
Cc1cc(NC(=O)CSc2ccc3nnc(-c4cccs4)n3n2)no1	/	-12%	1%	-11	0%	2.3µM*
O=C(CCNc1ccccc1)c1ccc2c(c1)OCO2	74%	-6%	2.2µM*	126	-14%	-18%
COC(=O)c1ccc(C(c2c(C)n(C)n(-c3ccccc3)c2=O)c2c(C)n(C)n(-c3ccccc3)c2=O)cc1	?	9%	2%	1	-4%	6.6µM*
CCCOc1ccc(CN(C(=O)c2nc(SC(C)C)ncc2Cl)C2CCS(=O)(=O)C2)cc1 (centres undefined)	/	/	2%	-63*	/	/
Cn1c(CCN2CCN(c3ccccn3)CC2)nc2cc(NC(=O)COc3ccc(Cl)cc3)ccc21	?	2.2µM*	-3%	-97*	-6%	?
CC(C)Oc1ccc(S(=O)(=O)N2CCOCC2)cc1NC(=O)c1ccc(Cl)c(S(=O)(=O)N2CCOCC2)c1	/	/	/	-7	/	/
O=C(NCc1ccccc1)c1cc(C2CCCCN2C(=O)OCCF)on1 (centres undefined)	/	/	/	16	/	/
